# Experimental data as given in PubChem BioAssay AID720486 (Milwaukee Institute for Drug Discovery, 2013).
# The list shows a part of the results. Calls of active or inactive are those of the source.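 How the source made its calls: active means inhibition of at least 50%; inactive means the rest.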
# Target: Single-stranded DNA-binding protein (Escherichia coli (strain K12)) (UniProt P0AGE0)
# Test: disruption of SSB binding to ssDNA – biochemical, fluorescence polarization, selected ChemBridge compounds, counter-screen for HCV NS3 helicase inhibitor project (AID 720486);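 further: displacers lower Cy5 polarization so higher inhibition means more SSB displaced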
# Conditions: E. coli SSB binding Cy5-dT15, fluorescence polarization; at 100 µM; stronger effect = higher value
# Sequence of Single-stranded DNA-binding protein (Escherichia coli (strain K12)) (P0AGE0 whole entry, looked up): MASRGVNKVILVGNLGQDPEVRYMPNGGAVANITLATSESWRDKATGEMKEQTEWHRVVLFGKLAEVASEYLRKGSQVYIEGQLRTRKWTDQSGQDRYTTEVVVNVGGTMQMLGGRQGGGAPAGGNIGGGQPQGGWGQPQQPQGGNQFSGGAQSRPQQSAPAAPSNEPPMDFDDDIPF
row,Structure (SMILES),inhibition
1,C=CCN1C(=O)/C(=C\c2cc(OC)c(O)c([N+](=O)[O-])c2)C(=O)NC1=S,98.8% (active)
2,COc1cc(C=C2C(=O)NC(=O)NC2=O)ccc1OCCOc1ccc([N+](=O)[O-])cc1,19.9% (inactive)
3,COc1cc(/C(O)=C(\C#N)c2nc3ccccc3n2C)cc(OC)c1OC,10.2% (inactive)
4,Cc1ccc(C(=O)C[n+]2cc(-c3ccccc3)n3c2CCCCC3)cc1,5.34% (inactive)
5,CCN(CC)c1ccc(NC(=O)/C(=C\c2ccccc2)NC(C)=O)cc1,55.1% (active)
6,COc1ccc(C(=O)Oc2ccc3oc(=O)cc(C)c3c2)cc1OC,12.6% (inactive)
7,Cc1ccc(C(=O)NCCNc2ccc([N+](=O)[O-])cc2)cc1,34.5% (inactive)
8,N#Cc1c(N)nc2sc(C(=O)Nc3ccccc3)c(N)c2c1-c1ccco1,16.3% (inactive)
9,COc1ccc(N2C(=O)C=CC2=O)c([N+](=O)[O-])c1,-5.58% (inactive)
10,O=c1c2c(nc3cc(-c4cccc(F)c4)[nH]n13)CCS2,84.2% (active)
11,CCOc1ccc(C=C2C(=O)NC(=O)NC2=O)cc1Cl,19.9% (inactive)
12,O=C1NC(=O)C(=Cc2cc([N+](=O)[O-])cc(Br)c2O)C(=O)N1,51.5% (active)
13,O=C(NC(=S)Nc1ccc(-c2nc3cc(Cl)ccc3o2)cc1)c1ccco1,19.9% (inactive)
14,CC(C)(C)N1C(=O)NC(=O)C(=Cc2cccs2)C1=O,11.4% (inactive)
15,CCN(CC)c1ccc(C=C2C(=O)N(C)C(=O)N(C)C2=O)c(O)c1,30.8% (inactive)
